Data as given in PubChem BioAssay (NCI).
The panel holds about 83,000 compounds, 20% with a hit somewhere; the sample as a whole holds those more often.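 Results are percent growth after 48 hours of single-concentration exposure. 100 means growth as in untreated cells, lower positive values show inhibition; negative values down to -100 show cell death.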 A number with no mark means an inactive call. Calls of active or inactive are those of the source. Rule for the calls: active = growth percent below 10; inactive = the rest.

Columns and labels:
Experiment in all cases: NCI-60 one-dose screen, 48 h (100 = growth as untreated, 0 = no growth, -100 = all killed)
Conditions in all cases: 10 µM unless noted
[1] = tested on: NCI-H23 lung
[2] = tested on: NCI-H226 lung
[3] = tested on: NCI-H322M lung
[4] = tested on: HOP-62 NSCLC
[5] = tested on: NCI-H460 lung
[6] = tested on: HOP-92 NSCLC
[7] = tested on: NCI-H522 lung
[8] = tested on: A549/ATCC NSCLC
[9] = tested on: 786-0 renal
[10] = tested on: COLO 205 colon
[11] = tested on: DU-145 prostate
[12] = tested on: K-562 leukemia
[13] = tested on: MALME-3M melanoma
[14] = tested on: MDA-MB-231 breast
[15] = tested on: RXF 393 renal
[16] = tested on: SF-268 CNS
[17] = tested on: SF-295 CNS
[18] = tested on: UACC-257 melanoma
[19] = tested on: M14 melanoma

Row | SMILES | growth [1] | growth [2] | growth [3] | growth [4] | growth [5] | growth [6] | growth [7] | growth [8] | growth [9] | growth [10] | growth [11] | growth [12] | growth [13] | growth [14] | growth [15] | growth [16] | growth [17] | growth [18] | growth [19]
1 | O=C([C@@H](COCc1ccccc1)N1C(=O)[C@@H](N2C(=O)OC[C@@H]2c2ccccc2)[C@H]1/C=C/c1ccccc1)N1CCC(CCN2CCCCC2)CC1 | 87% | 93.8% | 83.2% | 77.8% | 94.2% | 76.1% | 57.1% | 75.4% | 83.3% | 65.1% | 100% | 55.8% | -22.3% (active) | 72.6% | 88.7% | 77.2% | 102% | 64.1% | 97.8%
2 | CC(=O)Oc1ccc(Nc2c3ccccc3nc3ccccc23)cc1 | 11.9% | -59.2% (active) | 19.9% | 11.2% | -26.5% (active) | -3.96% (active) | -69.7% (active) | -23.7% (active) | 16.5% | 3.96% (active) | 8.74% (active) | 6.78% (active) | -33.2% (active) | 23.6% | -2.55% (active) | 22% | -21.8% (active) | -25.7% (active) | 20.7%
3 | C[C@@H]1CCC2=C(CCC[C@]2(C)C(=O)O)[C@@]1(C)CCc1ccoc1 | 99.4% | 85.7% | 93.4% | 96.5% | 96.9% | 85.1% | 77% | 75.8% | 112% | 112% | 108% | 116% | 110% | 90% | 105% | 95.1% | 102% | 82.9% | 103%
4 | CCOC(=O)/C=C/C(=O)[C@H](CC(C)C)NC(=O)[C@H](Cc1ccccc1)NC(=O)OCc1ccccc1 | 91% | 102% | 103% | 108% | 84.9% | 79.7% | 18% | 73.3% | 30% | 67.5% | 68.3% | 5.9% (active) | 103% | 63.5% | 26.8% | 84.8% | 99.7% | 70.7% | 65.6%
5 | CN1CCOCCOCCOc2ccccc2NC(=O)c2nc(cnc2N)-c2ccc(cc2)S1(=O)=O | 34.5% | 101% | 36.8% | 92.4% | 34.3% | 95.5% | 43.9% | 49.8% | 18% | 27.9% | 31.1% | 15.9% | 55.7% | 66.3% | 29.9% | 63.3% | 57.7% | -34.6% (active) | 26.9%
6 | O=C(CCCCN1CCOCC1)Nc1ccc(Cn2nnc3c2C(=O)c2nnn(Cc4ccc(NC(=O)CCCCN5CCOCC5)cc4)c2C3=O)cc1 | -18% (active) | -52.2% (active) | -89.3% (active) | -59.1% (active) | -39.8% (active) | -40.3% (active) | -68.3% (active) | -68.3% (active) | -50.5% (active) | -78.8% (active) | -88.6% (active) | 6.24% (active) | -86% (active) | -1.55% (active) | -67.4% (active) | -35.5% (active) | -87.7% (active) | -77.2% (active) | -90.3% (active)
7 | C[C@]12C[C@@H](c3ccoc3)OC(=O)[C@@H]1CC[C@]1(C)[C@@H]2CC[C@@H](O)[C@]1(C)O | 76.1% | 107% | 99.2% | 49.4% | 50.1% | 54.2% | 55.5% | 49.5% | 84% | 40.9% | 73% | 39.8% | 81.6% | 74.6% | 102% | 106% | 51.7% | 83% | 82.4%
8 | COc1cnc2c(c1)C(=O)c1c-2n(CCCBr)c(=O)c2cc([N+](=O)[O-])ccc12 | -5.87% (active) | -1.66% (active) | 15.5% | 3.86% (active) | 2.4% (active) | 26.5% | -18.4% (active) | 2.68% (active) | 5.26% (active) | -26.2% (active) | 7.11% (active) | 11.7% | -2.44% (active) | 24.3% | -10.8% (active) | 9.06% (active) | -11.3% (active) | -32.3% (active) | 3.34% (active)
9 | CCn1cc2c(cc1=O)-c1nc3ccccc3c3ccnc(c13)C2=O | 27.6% | 63.1% | 76.3% | 11.9% | 2.86% (active) | 56.6% | 39% | 29% | 69.1% | 60.8% | 36.6% | 50.6% | 90.1% | 75.1% | 63.5% | 54.3% | 29.9% | 74.2% | 28.9%
10 | COc1ccc(/C(=C/c2ccc3ccccc3c2)c2nn[nH]n2)cc1OC | 31.5% | 81.1% | 40.1% | 27.8% | 14.1% | 5.89% (active) | -2.85% (active) | 25.4% | 40.4% | -2.4% (active) | 20.9% | 17.8% | 49.1% | 44.8% | -13.3% (active) | 53.3% | 4.59% (active) | 66.3% | 10.9%
11 | COc1ccc2nc3cc(Cl)ccc3c(N3CCN(c4ccnc(N5CCN(C)CC5)n4)CC3)c2c1 | 34.6% | 90.2% | 94.2% | 73.4% | 64.7% | 59.6% | -60.4% (active) | 83.4% | 78.9% | -45.3% (active) | 3.84% (active) | -36.1% (active) | 83.8% | 28.3% | 10.5% | 52.8% | 93.9% | 90.7% | 58.5%
12 | CNCCCn1c2c(c3ccc([N+](=O)[O-])cc3c1=O)C(=O)c1cc(OC)cnc1-2 | -55.4% (active) | -81.5% (active) | -5.51% (active) | -33.4% (active) | -70.4% (active) | -7.43% (active) | -29% (active) | -82% (active) | -78.5% (active) | -13.2% (active) | 0.657% (active) | -28.9% (active) | -69.2% (active) | -51.9% (active) | -90.5% (active) | 0.163% (active) | -13.2% (active) | -23.1% (active) | -13.1% (active)
13 | Oc1cc(O)c2c(=S)cc(-c3ccc(Cl)cc3)oc2c1 | 4.05% (active) | 73.6% | 60.4% | 46.4% | 21% | -21.9% (active) | -1.71% (active) | 53.6% | 74.6% | 85.8% | 36.9% | 28.2% | 22.7% | 21.6% | 64.6% | 36.8% | 91.4% | 32.9% | 31.4%
14 | N#CC1=C(N)Oc2c(ccc3ccccc23)C1c1cccs1 (centres undefined) | 18% | 40.9% | 39.1% | 25.5% | 0.254% (active) | 35.5% | -0.254% (active) | 22.5% | 31.9% | -54.9% (active) | -21.2% (active) | 0.938% (active) | 36.4% | -9.69% (active) | 8.35% (active) | 9.29% (active) | 24.7% | 75.1% | 17.3%
15 | CCOC(=O)c1c2c(n3ccc(NC(=O)CCN4CCCCC4)cc13)C(=O)c1ncccc1C2=O | -55.2% (active) | 73.8% | -77.4% (active) | -74.5% (active) | -35.9% (active) | 78.5% | 5.07% (active) | -70.1% (active) | 19.4% | -71.8% (active) | -93.9% (active) | -48.2% (active) | -71.7% (active) | -72.9% (active) | 41.4% | 36.6% | 35.3% | 21.2% | -77.9% (active)
16 | COc1ccc(/C=C/C(=O)c2c(O)c(C)c(O)c3c2OC2=CC(O)=C(C(C)=O)C(=O)[C@]23C)cc1 | -32.9% (active) | -28.2% (active) | -17.9% (active) | -40% (active) | 1.69% (active) | -18.8% (active) | -32.2% (active) | -26.8% (active) | -29.7% (active) | -74.1% (active) | 8.23% (active) | -21.3% (active) | -57.1% (active) | -26.2% (active) | -33.3% (active) | -17.5% (active) | -22.7% (active) | -19.2% (active) | -7.97% (active)
